A selection: hits, their analogues and other compounds. The true share with any hit is near 2.5%.
TrxR1 inh – qHTS Assay for Inhibitors of Mammalian Selenoprotein Thioredoxin Reductase 1 (TrxR1): qHTS; Thioredoxin reductase 1, cytoplasmic (Rattus norvegicus), O89049; recombinant rTrxR1, NADPH fluorescence consumption, selenite substrate; Potency, µM (series often up to 114 µM), usual class: inhibitors; 390,000 compounds, 1% hits; AID 588453, 2011; also: nearly all actives have a fitted effect of over 65% in size
Target sequence (O89049 whole entry, looked up): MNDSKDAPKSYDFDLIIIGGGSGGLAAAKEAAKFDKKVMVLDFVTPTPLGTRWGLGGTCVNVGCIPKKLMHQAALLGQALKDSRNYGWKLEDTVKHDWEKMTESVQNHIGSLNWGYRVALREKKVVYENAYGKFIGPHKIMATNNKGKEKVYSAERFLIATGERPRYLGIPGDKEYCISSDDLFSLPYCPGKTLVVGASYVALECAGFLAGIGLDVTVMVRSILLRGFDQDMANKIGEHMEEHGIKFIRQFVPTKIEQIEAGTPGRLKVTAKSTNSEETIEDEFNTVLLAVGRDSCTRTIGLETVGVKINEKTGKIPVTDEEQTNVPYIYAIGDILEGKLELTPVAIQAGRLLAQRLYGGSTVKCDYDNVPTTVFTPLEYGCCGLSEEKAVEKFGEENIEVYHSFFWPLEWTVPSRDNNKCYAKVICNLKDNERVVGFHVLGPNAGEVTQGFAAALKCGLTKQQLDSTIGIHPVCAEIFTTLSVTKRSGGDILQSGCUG
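Rat TrxR1 (90 nM in the dispensed reagent) was pre-reduced with 400 uM NADPH for 5 min at room temperature, then incubated with compound for 15 min. After 400 uM selenite was added, NADPH fluorescence (Ex 340/Em 450 nm) was followed for 8 min.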
ClpP mod – qHTS Assay for Activators of ClpP; purified B. subtilis ClpP, FRET peptide cleavage, 20 min; Potency, µM (highest dose often 57.5 µM); 340,000 compounds, 1.9% hits; AID 651965, 2013; active = well fitted falling curve with a large enough effect; inconclusive = small, poorly fitted or top-dose-only effect; inactive = no such curve, though single readings can be large or run the other way; also: the source files actives as falling curves though it sought activators and does not explain the sign; nearly all actives have a fitted effect of over 65% in size
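FRET quenching reversal measured ClpP activation: 10 microg/mL B. subtilis ClpP at pH 8 with the FRET-FV decapeptide, read at 430 nm after 320 nm excitation. The 20-min minus 0-min signal was scaled between DMSO/no-enzyme wells and ADEP (5.8 microM final).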
miR-21 act – qHTS Assay for Modulators of miRNAs and/orActivators of miR-21; HeLa miR-21 FLuc reporter, luciferase, 48 h; Potency, µM (top dose mostly 38.3 µM), hits mostly activators; 340,000 tested, under 10 active; AID 2288, 2010;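 also: miR-21 action dims this reporter so a rising signal means less miR-21 action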
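HeLa cells endogenously expressing miR-21, stably carrying CMV-driven firefly luciferase with a downstream miR-21 binding site, 2000 cells/well. Titrations up to approximately 40 uM, 48 hours; luciferase luminescence read.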
TrxR1 substrate – qHTS Assay for Substrates of Mammalian Selenoprotein Thioredoxin Reductase 1 (TrxR1): qHTS | Thioredoxin reductase 1, cytoplasmic (Rattus norvegicus), O89049 | purified TrxR1 substrate turnover, NADPH consumption readout | Potency, µM (doses to about 114 µM) | 390,000 compounds, 0.01% hits | AID 588456, 2011; also: nearly all actives have a fitted effect of over 50% in size
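Rat TrxR1, dispensed at 90 nM, was prereduced with 400 uM NADPH (final) for 5 min at ~22 deg C, then incubated with compound 15 min before 400 uM selenite. A first-read NADPH fluorescence drop versus no-compound background flagged substrates.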
Apoferritin bind – qHTS Assay for Identification of Novel General Anesthetics. Ferritin light chain (Equus caballus), P02791. 350,000 compounds, 0.074% hits. Potency, µM (series often up to 77.5 µM), usual class: inhibitors. apoferritin/1-aminoanthracene competitive binding, fluorescence; also: nearly all actives have a fitted effect of over 20% in size
Target sequence (P02791 2-175 limits assumed): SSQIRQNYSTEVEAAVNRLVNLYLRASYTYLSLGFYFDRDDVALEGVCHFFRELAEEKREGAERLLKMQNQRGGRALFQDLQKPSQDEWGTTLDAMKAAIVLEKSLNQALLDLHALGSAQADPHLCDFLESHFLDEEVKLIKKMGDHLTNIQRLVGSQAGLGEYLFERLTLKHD
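Horse-spleen apoferritin (10 uM) in 50% saturated 1-aminoanthracene in PBS was incubated 10 min at room temperature with compound. Fluorescence (ex 380, em 535 nm) was normalized to free and bound 1-AMA, with concentration-response fitted by a four-parameter Hill equation.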
Large screens that a line does not name were inactive. Unless noted, calls follow the shape of the dose curve; as a rule, active = well fitted curve in the direction sought with a large enough effect; inconclusive = small, poorly fitted or top-dose-only effect, or another doubt; inactive = no such curve, though single readings can be large; an effect the other way counts as inactive or inconclusive.

COc1cccc(N2CC(NC(=O)CCCc3ccccc3)CC2=O)c1 (stereo not drawn)	none
COc1ccc(S(=O)(=O)N(C)c2ccc(C(=O)Nc3ccccc3C(=O)N3CCOCC3)cc2)cc1	none
COc1cccc(-n2cnc3scc(-c4cccs4)c3c2=O)c1	none
CCOc1ccc(CCNC(=O)c2cnc3sc(N(CC)CC)nn3c2=O)cc1OCC	ClpP mod inconclusive
Cc1ccc(S(=O)(=O)Cc2nc(-c3ccc(C(=O)NCc4ccccc4F)cc3)oc2C)cc1	TrxR1 inh inconclusive (no result: ClpP mod)
CN(C1CCCCC1)S(=O)(=O)c1ccc(F)c(C(=O)Nc2ccc(C(F)(F)F)cc2)c1	none
Cc1cc(N2CCN(C)CC2)nc2ccc(NC(=O)Nc3ccccc3Cl)cc12	none
CCNC(=O)c1cnc2sc(N3CCCCCC3)nn2c1=O	ClpP mod 11µM
CNS(=O)(=O)c1cn(CC(=O)N2CCN(c3cc(C)ccc3C)CC2)cc1S(=O)(=O)NC	none
CCN(C(=O)Cc1cccs1)c1nnc(-c2cc(OC)c(OC)c(OC)c2)s1	ClpP mod 22µM
CCOC(=O)c1cc2c(=O)n3ccccc3nc2n(Cc2ccco2)c1=NC(=O)c1ccccc1Br	TrxR1 inh inconclusive
c1ccc(Cn2c(SCc3cn4cccnc4n3)nnc2-c2ccco2)cc1	ClpP mod 15.8µM
C=CCNC(=O)COc1ccc(S(=O)(=O)Nc2ccc(OCC)cc2)cc1	ClpP mod 12.6µM
CCCCSCCCNC(=O)CN1C(=O)COc2ccc(S(=O)(=O)N3CCCC3)cc21	none
Cc1ccc(S(=O)(=O)N(C)c2ccc(C(=O)Nc3ccccc3C(=O)N3CCOCC3)cc2)cc1	ClpP mod 18µM
C[n+]1ccnc2ccccc21	TrxR1 inh inconclusive, TrxR1 substrate inconclusive (no result: miR-21 act, Apoferritin bind)
Cc1[nH]nc2c1C1(CCN(Cc3ccccc3)CC1)C(C#N)=C(N)O2	TrxR1 inh inconclusive
Cc1cccc(OCC(=O)Nc2ccc(-c3nc4cc(C)ccc4o3)c(O)c2)c1	none
Cc1ccc(N2C(=O)C(CN3CCCC3)C2c2ccccc2)cc1 (stereo not drawn)	none (no result: ClpP mod)
Cc1ccc(-c2nc3cnccn3c2Nc2c(C)cccc2C)o1	TrxR1 inh 14µM
CC(=O)Nc1nonc1-c1nnc(SCC(=O)Nc2cc(C)ccc2C)n1-c1ccccc1	Apoferritin bind inconclusive
O=C(Nc1ccc(Cl)c(Cl)c1)c1cc(S(=O)(=O)N2CCN(c3cccc(Cl)c3)CC2)ccc1F	miR-21 act inconclusive
CCOc1ccc(C(=O)Nc2ccc(N3CCN(C(=O)c4ccco4)CC3)cc2)cc1Br	none (no result: miR-21 act, Apoferritin bind)
O=C(O)Cc1csc(Nc2cccc(Cl)c2)n1	Apoferritin bind 10µM
CCOC(=O)c1cnc(-c2ccccc2)nc1C(F)(F)F	none (no result: ClpP mod)
COCCCNc1nc(NCc2ccccc2OC)c2cnn(C)c2n1	none
O=C(CCl)N1c2ccccc2OCC1c1ccccc1 (stereo not drawn)	TrxR1 inh 2.2µM
COc1ccc2oc(C(=O)OCC(=O)Nc3ccc(N4CCOCC4)cc3)c(C)c2c1	ClpP mod 31.6µM (no result: miR-21 act, Apoferritin bind)
CCN(CC)CCn1c(=S)[nH]c2cc3c(cc2c1=O)OCO3	none
O=C(NC1CCCC1)C(c1ccc(F)cc1)N(Cc1ccc(F)cc1)C(=O)CCl (stereo not drawn)	TrxR1 inh 40µM
COc1ccc(-c2cn3nc(N4CCC(C(=O)Nc5cc(Cl)ccc5C)CC4)sc3n2)cc1	none
CC(C)c1ccc(Nc2c(-c3ccccc3O)nc3cnccn23)cc1	miR-21 act inconclusive
CCOC(=O)COc1ccc2c(c1)C(=O)CC1(CCN(C(C)=O)CC1)O2	ClpP mod 28µM
CCOC(=O)c1cc2c(ccc3ccccc32)oc1=O	none
COc1cccc2sc(NN)nc12	Apoferritin bind inconclusive (no result: ClpP mod)
CCOc1ccc(CNC(=O)c2cnc3sc(N(CC)CC)nn3c2=O)cc1	none
c1cc(N2CCCC2)ccc1C(c1nnnn1C1CCCCC1)N1CCOCC1 (stereo not drawn)	TrxR1 inh 7.1µM
COc1ccc2oc(C(=O)OCC(=O)NC(=O)NC(C)C)c(C)c2c1	ClpP mod 31.6µM, Apoferritin bind inconclusive
O=C(NC(=S)Nc1ccccc1)c1cccs1	TrxR1 inh 50µM (no result: ClpP mod)
O=C(Nc1ccc2oc(-c3cccnc3)nc2c1)c1ccc(-c2ccccc2)o1	miR-21 act inconclusive
O=C(O)c1cc(N2C(=O)C=CC2=O)cc(N2C(=O)C=CC2=O)c1	TrxR1 inh 0.22µM (no result: miR-21 act, Apoferritin bind)
Fc1cccc(Cl)c1CNCCSc1nnnn1-c1ccccc1	none
O=C(Nc1ccc(NC(=S)NC(=O)c2cccs2)cc1)c1ccccc1	none
O=C(O)c1cccc(N2CCCC2)c1	ClpP mod 28µM
Cc1cc(Nc2ccc3c(c2)OCCO3)c2cccc(C)c2n1	ClpP mod 32µM
Cc1ccc2[nH]c3c(NCCN4CCOCC4)ncnc3c2c1	none
NS(=O)(=O)c1ccc(NC(=S)NC(=O)c2ccco2)cc1	TrxR1 inh inconclusive, ClpP mod 10µM
CCCN(C(=O)C1CCN(S(=O)(=O)c2ccc(OC)c(OC)c2)CC1)C1CCS(=O)(=O)C1 (stereo not drawn)	ClpP mod 14µM (no result: miR-21 act, Apoferritin bind)
COc1ccc(-c2cc(-c3ccccc3)c(C#N)c(SCC(O)CS(=O)(=O)Cc3ccc(Cl)cc3)n2)cc1 (stereo not drawn)	none
Cc1ccc(OCCSc2nc3ccccc3n2CC(=O)N2CCOCC2)cc1	miR-21 act inconclusive
CCN(c1ccccc1)S(=O)(=O)c1ccc(NC(=O)c2nc(S(C)(=O)=O)ncc2Cl)cc1	TrxR1 inh 0.4µM, miR-21 act inconclusive, Apoferritin bind inconclusive
CCCCCC(=O)Nc1ccc2oc(-c3cccnc3)nc2c1	ClpP mod 16µM
CC(C)NC(=O)CCC(=O)N1Cc2ccccc2Oc2ncccc21	none
Cc1ccc2nc(-c3ccc(C)o3)c(Nc3ccc(Cl)cc3)n2c1	TrxR1 inh inconclusive, ClpP mod 14µM (no result: miR-21 act, Apoferritin bind)
Cc1c(C)n(CC(O)CN2CCOCC2)c2ccccc12 (stereo not drawn)	none
CCCN1CNc2c(c(=O)[nH]c(=S)n2CCc2ccccc2Cl)C1	none (no result: miR-21 act, Apoferritin bind)
COc1ccc(CNC(=O)c2cnc3sc(N4CCCC4)nn3c2=O)cc1OC	ClpP mod 16µM
COc1cc(C(=O)NCC(c2cccs2)S(=O)(=O)c2ccc(F)cc2)cc(OC)c1OC (stereo not drawn)	none
Cc1ccc(S(=O)(=O)N2CCN(c3nc(-c4cncnc4)nc4ccccc34)CC2)cc1	none (no result: miR-21 act, Apoferritin bind)
O=C(O)c1cccc(Cn2c(Cl)c(/C=N/Nc3ccccc3)sc2=O)c1	TrxR1 inh 8.9µM
COc1ccc(-c2cc(C(F)(F)F)nc(SCC(=O)NCC(C)C)n2)cc1OC	none
COc1ccc(C(C)(C)C)cc1NC(=O)CNc1cccc2ccccc12	ClpP mod 11.2µM

Bioassay records as filed in PubChem.
